Among the data in PubChem BioAssay (NCATS) are outcome and Potency values, retold here.

Results filed as inconclusive are left out. Activity calls are given as the source filed them. Calls come from the whole dose curve; as a rule, active = well fitted curve in the direction sought with a large enough effect; inconclusive = small, poorly fitted or top-dose-only effect, or another doubt; inactive = no such curve, though single readings can be large; an effect the other way counts as inactive or inconclusive.

Experiment [1] deals with ATP-dependent 6-phosphofructokinase (Trypanosoma brucei brucei) (UniProt O15648). Briefly: qHTS Assay to Find Inhibitors of T. brucei phosphofructokinase: hit validation (AID 492961).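 Note: luminescence reports ADP formed as PFK phosphorylates fructose-6-phosphate with ATP.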 In a few lines:
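Inhibition of parasite PFK is measured as reduced ADP formation, quantified via luciferase after ATP depletion. Assay used 0.1 mM ATP, 0.5 mM F6P, 1.25 nM enzyme, 45 min incubation.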

The subject of experiment [2] is CP185. Kind of experiment: qHTS profiling for inhibitors of Plasmodium falciparum proliferation (AID 504749). Note: nearly all actives have a fitted effect of over 60% in size. Note: potency is the fitted concentration of half-maximal effect. The conditions noted are these: P. falciparum in erythrocytes, SYBR Green DNA, 72 h; series mostly up to 28.7 µM. The gist of the method:
(§1)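 Readout was DNA-dye fluorescence from lysed cultures, ex 485/em 535 nm. Parasitized red cells had grown 72 h with compound; data scaled between 0.29 uM artemisinin and DMSO wells and corrected using vehicle-only plates.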

The subject of experiment [3] is CP203. The experiment is described as above. Particulars: P. falciparum in erythrocytes, SYBR Green DNA, 72 h; series mostly up to 28.7 µM. In a few lines:
as §1

Experiment [4] has as its system CP211. Described as above. The conditions noted are these: P. falciparum in erythrocytes, SYBR Green DNA, 72 h; series mostly up to 28.7 µM. In a few lines:
as §1

Experiment [5] deals with CP250. The experiment is described as above. Particulars: P. falciparum in erythrocytes, SYBR Green DNA, 72 h; series mostly up to 28.7 µM. The gist of the method: as §1
Experiment [6] deals with CP252. Described as above. Particulars: P. falciparum in erythrocytes, SYBR Green DNA, 72 h; series mostly up to 28.7 µM. The gist of the method:
as §1

Experiment [7] concerns CP262. The experiment is described as above. Particulars: P. falciparum in erythrocytes, SYBR Green DNA, 72 h; series mostly up to 28.7 µM. The gist of the method:
as §1

Experiment [8] relates to CP297. Described as above. The conditions noted are these: P. falciparum in erythrocytes, SYBR Green DNA, 72 h; series mostly up to 28.7 µM. The gist of the method:
as §1

The test system of experiment [9] is CP305. Described as above. The conditions noted are these: P. falciparum in erythrocytes, SYBR Green DNA, 72 h; series mostly up to 28.7 µM. In a few lines: as §1
Experiment [10] has as its system CP329. The description is as above. Particulars: P. falciparum in erythrocytes, SYBR Green DNA, 72 h; series mostly up to 28.7 µM. The gist of the method: as §1
The subject of experiment [11] is Dd2. The experiment is described as above. The conditions noted are these: P. falciparum in erythrocytes, SYBR Green DNA, 72 h; series mostly up to 28.7 µM. The gist of the method:
as §1

For experiment [12], the system named is ICS. The description is as above. The conditions noted are these: P. falciparum in erythrocytes, SYBR Green DNA, 72 h; series mostly up to 28.7 µM. The gist of the method: as §1
In experiment [13] the test system is PC15. Described as above. The conditions noted are these: P. falciparum in erythrocytes, SYBR Green DNA, 72 h; series mostly up to 28.7 µM. In a few lines:
as §1

Experiment [14] concerns TAB113. The experiment is described as above. The conditions noted are these: P. falciparum in erythrocytes, SYBR Green DNA, 72 h; series mostly up to 28.7 µM. In a few lines:
as §1

The subject of experiment [15] is CP237. The description is as above. Particulars: P. falciparum in erythrocytes, SYBR Green DNA, 72 h; series mostly up to 28.7 µM. The gist of the method: as §1
Experiment [16] relates to CP268. The experiment is described as above. The conditions noted are these: P. falciparum in erythrocytes, SYBR Green DNA, 72 h; series mostly up to 28.7 µM. In a few lines:
as §1

For experiment [17], the system named is CP269. The experiment is described as above. Particulars: P. falciparum in erythrocytes, SYBR Green DNA, 72 h; series mostly up to 28.7 µM. In a few lines:
as §1

For experiment [18], the system named is CP286. The description is as above. The conditions noted are these: P. falciparum in erythrocytes, SYBR Green DNA, 72 h; series mostly up to 28.7 µM. In a few lines:
as §1

The test system of experiment [19] is CP291. The experiment is described as above. The conditions noted are these: P. falciparum in erythrocytes, SYBR Green DNA, 72 h; series mostly up to 28.7 µM. In a few lines: as §1
Experiment [20] deals with CP315. The description is as above. The conditions noted are these: P. falciparum in erythrocytes, SYBR Green DNA, 72 h; series mostly up to 28.7 µM. The gist of the method:
as §1

ATP-dependent 6-phosphofructokinase (Trypanosoma brucei brucei), sequence (O15648 whole entry, looked up): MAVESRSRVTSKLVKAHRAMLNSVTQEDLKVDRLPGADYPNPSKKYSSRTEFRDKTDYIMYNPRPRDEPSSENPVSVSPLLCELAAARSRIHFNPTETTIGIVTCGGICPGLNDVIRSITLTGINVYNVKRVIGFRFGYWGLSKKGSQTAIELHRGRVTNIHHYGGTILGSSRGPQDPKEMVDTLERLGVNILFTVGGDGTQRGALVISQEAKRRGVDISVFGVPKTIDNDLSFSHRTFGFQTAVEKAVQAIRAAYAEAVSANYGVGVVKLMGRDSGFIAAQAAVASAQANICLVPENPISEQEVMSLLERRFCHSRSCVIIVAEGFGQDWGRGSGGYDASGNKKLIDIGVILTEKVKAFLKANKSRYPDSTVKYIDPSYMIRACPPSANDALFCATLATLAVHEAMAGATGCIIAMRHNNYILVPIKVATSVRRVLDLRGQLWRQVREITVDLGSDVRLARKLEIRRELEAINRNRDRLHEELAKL

In the case of `CN(C)C1C(=O)C(C(N)=O)C(=O)C2(O)C(=O)C3C(=O)c4c(O)cccc4C(C)(O)C3C(O)C12` (stereo not drawn), the molecule was called inactive in experiment [1]. Also, the Potency entry in [2], in experiment [3], in experiment [4], in experiment [5], in experiment [6] and in [7] was “inactive” in each case. The Potency result in experiment [8], in experiment [9], in experiment [10], in [13] and in experiment [14] was “inactive” each time. Also, the Potency in experiment [11] is 3550 nM (active); in experiment [12], 2820 nM (active).
As to `C#C[C@]1(O)CC[C@H]2[C@@H]3CCC4=CC(=O)CCC4(C)[C@H]3CCC21C` (stereo partly drawn), the result in experiment [1] was inactive. Moreover, the Potency result in experiment [2], in experiment [3], in [4], in experiment [15], in experiment [5] and in experiment [6] was “inactive” in each case. Further, the Potency entry in experiment [7], in experiment [16], in experiment [17], in experiment [18], in [19] and in experiment [9] was “inactive” each time. Also, the Potency entry in [20], in [10], in experiment [11], in [12], in experiment [13] and in [14] was “inactive” in each case.
With `CCC/C=C/C=C/C(=O)OC1/C(=C/C(=O)OC)CC2CC(C(C)O)OC(=O)CC(O)CC3CC(OC(C)=O)C(C)(C)C(O)(CC4C/C(=C/C(=O)OC)CC(/C=C\C(C)(C)C1(O)O2)O4)O3` (stereo not drawn), in [1], the call was inactive. In addition, the Potency is 1000 nM (active) in [2]; 2820 nM (active) in experiment [15]; 1000 nM (active) in experiment [5]; 1260 nM (active) in experiment [6]; 1350 nM (active) in experiment [16]; 1510 nM (active) in experiment [17]. In addition, the Potency was 2240 nM (active) in experiment [18]; 2690 nM (active) in experiment [19]; 1690 nM (active) in experiment [8]; 1900 nM (active) in experiment [9]; 1900 nM (active) in [10]; 2240 nM (active) in [11]. Also, the Potency in experiment [12] is 562 nM (active); in experiment [13] it was 2240 nM (active); in experiment [14], 1780 nM (active).
Turning to `CCN(CC)C(=O)N[C@@H]1C=C2c3cccc4[nH]cc(c34)C[C@H]2N(C)C1`, the molecule was called inactive in [1]. Further, the Potency entry in experiment [3] and in experiment [20] was “inactive” each time. Besides, the Potency was 14100 nM (active) in [11], 8910 nM (active) in experiment [12] and 7940 nM (active) in experiment [14].
Regarding `CC(C)CCC(=O)OC1CCC2C3CCC4=CC(=O)CC[C@]4(C)C3CC[C@]12C` (stereo partly drawn), the Potency in [2] was 10000 nM (active); in [15], 11200 nM (active); in experiment [5], 10000 nM (active); in experiment [18] it was 4470 nM (active); in [12], 7940 nM (active); in [14] it was 7080 nM (active). Also, the Potency entry in experiment [3], in experiment [4], in experiment [7], in experiment [16], in experiment [17] and in [8] was “inactive” throughout. Further, the Potency entry in [9], in [20] and in experiment [10] was “inactive” each time.
For `O=[N+]([O-])OC1CO[C@H]2C(O[N+](=O)[O-])COC12` (stereo partly drawn), the molecule was classed as inactive in experiment [1]. Further, the Potency result in experiment [2], in experiment [3], in experiment [4], in experiment [15], in [5] and in [6] was “inactive” each time. Also, the Potency result in experiment [7], in experiment [16], in experiment [17], in experiment [18], in [19] and in experiment [8] was “inactive” each time. For the same molecule, the Potency entry in experiment [9], in experiment [20], in [10], in experiment [11], in experiment [12] and in experiment [13] was “inactive” in each case. Besides, the Potency result in [14] was “inactive”.
In the case of `CC(Cc1ccccc1)N(C)C` (stereo not drawn), in experiment [1], the outcome was inactive. For the same molecule, the Potency result in [2], in experiment [3], in experiment [4], in [15], in experiment [5] and in experiment [6] was “inactive” each time. The Potency entry in experiment [17], in experiment [18], in [19], in experiment [8], in experiment [9] and in [20] was “inactive” throughout. The Potency result in [10], in experiment [11], in experiment [12], in [13] and in experiment [14] was “inactive” each time.
Consider `CCC(=O)OC1(c2ccccc2)CCN(C)CC1C` (stereo not drawn), for which the Potency result in [4], in experiment [7], in experiment [16], in experiment [17], in experiment [20] and in experiment [12] was “inactive” in each case. Also, the Potency result in experiment [13] was “inactive”. Also, the Potency in [15] is 3980 nM (active); in experiment [18] it was 12600 nM (active); in experiment [8], 12000 nM (active); in experiment [11] it was 5620 nM (active).
`O=C1CC2OCC=C3CN4CC[C@]56c7ccccc7N1C5C2[C@H]3C[C@H]46` (stereo partly drawn): the call in [1] was inactive. Moreover, the figures for the Potency in experiment [15] and in experiment [11] were 5010 nM (active) and 11200 nM (active), respectively. For the same molecule, the Potency entry in experiment [12] and in experiment [13] was “inactive” throughout.
Turning to `COC(C(=O)C(O)C(C)O)C1Cc2cc3cc(OC4CC(OC5CC(O)C(OC)C(C)O5)C(OC(C)=O)C(C)O4)c(C)c(O)c3c(O)c2C(=O)C1OC1CC(OC2CC(OC3CC(C)(O)C(OC(C)=O)C(C)O3)C(O)C(C)O2)C(O)C(C)O1` (stereo not drawn), in experiment [1], the molecule was classed as inactive. The Potency in experiment [2] is 1260 nM (active); in experiment [3], 4780 nM (active); in experiment [15] it was 89.1 nM (active); in [5], 2000 nM (active); in experiment [6], 2000 nM (active); in experiment [7], 3380 nM (active). Besides, the Potency is 1900 nM (active) in experiment [16]; 1900 nM (active) in experiment [17]; 100 nM (active) in experiment [18]; 2130 nM (active) in [19]; 4260 nM (active) in [8]; 2390 nM (active) in experiment [9]. The Potency is 3380 nM (active) in experiment [10]; 178 nM (active) in [11]; 112 nM (active) in [12]; 2240 nM (active) in [13]; 708 nM (active) in [14].
`O=C1CC2OCC=C3CN4CCC56c7ccccc7N1C5[C@H]2[C@H]3C[C@H]46` (stereo partly drawn) (tested in a mixture with another compound): the molecule was classed as inactive in experiment [1]. For the same molecule, the Potency result in experiment [2], in experiment [4], in experiment [15], in experiment [5], in experiment [6] and in [16] was “inactive” each time. Besides, the Potency result in experiment [17], in experiment [19], in experiment [8], in experiment [20], in experiment [10] and in experiment [13] was “inactive” in each case. In addition, in experiment [14], the Potency result was “inactive”.
On to `CC(C)=CC1C(C(=O)OCc2coc(Cc3ccccc3)c2)C1(C)C` (stereo not drawn), for which the result in experiment [1] was inactive. Also, the Potency entry in experiment [2], in [3], in experiment [4], in [15], in [5] and in [6] was “inactive” throughout. For the same molecule, the Potency entry in experiment [7], in experiment [16], in experiment [17], in experiment [18], in [19] and in experiment [8] was “inactive” each time. For the same molecule, the Potency entry in experiment [9], in [20], in experiment [10], in [11] and in experiment [13] was “inactive” in each case.
Consider `CC(CO)NC(=O)C1C=C2c3cccc4[nH]cc(c34)CC2N(C)C1` (stereo not drawn), for which the Potency entry in [2], in [3], in experiment [4], in [15], in experiment [5] and in experiment [6] was “inactive” throughout. The Potency entry in [7], in experiment [16], in experiment [17], in experiment [18], in [19] and in experiment [8] was “inactive” in each case. Also, the Potency result in [9], in [20], in experiment [10], in experiment [11], in experiment [12] and in experiment [13] was “inactive” each time. In addition, the Potency result in [14] is “inactive”.
